This note sets out measurements from PMC7862700, “An all-to-all approach to the identification of sequence-specific readers for epigenetic DNA modifications on cytosine”.

Holding throughout (assay): DAPPL (digital affinity profiling via proximity ligation, sequencing); 10 mM Tris-HCl pH 7.5, 50 mM NaCl, 1 mM DTT, 4% glycerol, room temperature, 30 min; GST-TFs on glutathione beads, 16-mer random dsDNA library, 0.1% formaldehyde crosslink after washing; high values mean tight binding
The target in one assay is T1, FEV (Homo sapiens, UniProt Q99581 1-238).
T1 sequence: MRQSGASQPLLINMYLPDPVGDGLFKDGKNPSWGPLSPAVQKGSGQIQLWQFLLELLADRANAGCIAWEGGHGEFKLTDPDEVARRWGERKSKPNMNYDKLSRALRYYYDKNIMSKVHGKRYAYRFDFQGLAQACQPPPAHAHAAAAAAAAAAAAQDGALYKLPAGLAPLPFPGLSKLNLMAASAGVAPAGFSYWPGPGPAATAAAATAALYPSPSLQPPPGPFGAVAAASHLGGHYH
Particulars: protein: recombinant; tags: N-terminal GST; dsDNA, one strand shown. In outline: (§1)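 Beads coated with glutathione captured GST-fused human transcription factors that had been expressed in yeast, and the factors were then given DNA barcodes and pooled with a tag-only sample. The pools were incubated with 200 nmole of a random double-stranded 16-mer DNA library in Tris/NaCl/DTT/glycerol buffer for 30 min at room temperature, washed, crosslinked with 0.1% formaldehyde and proximity-ligated with BsaI/T4 ligase at 37 °C for 1 h. PCR amplification and Illumina NextSeq500 sequencing came last. Binding signal is each hexamer's read frequency for a factor divided by its frequency for the tag-only sample.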

Another assay deals with ETV5 (Homo sapiens, UniProt P41161 1-510). Particulars: protein: recombinant; tags: N-terminal GST; dsDNA, one strand shown. The procedure, abridged: as §1
A further assay has as its target HSF1 (Homo sapiens, UniProt Q00613 1-529). Particulars: protein: recombinant; tags: N-terminal GST; chain copies: 3; dsDNA, one strand shown. The procedure, abridged: as §1
The target of the next assay is T2, SPIC (Homo sapiens, UniProt Q8N5J4 1-248).
T2 sequence: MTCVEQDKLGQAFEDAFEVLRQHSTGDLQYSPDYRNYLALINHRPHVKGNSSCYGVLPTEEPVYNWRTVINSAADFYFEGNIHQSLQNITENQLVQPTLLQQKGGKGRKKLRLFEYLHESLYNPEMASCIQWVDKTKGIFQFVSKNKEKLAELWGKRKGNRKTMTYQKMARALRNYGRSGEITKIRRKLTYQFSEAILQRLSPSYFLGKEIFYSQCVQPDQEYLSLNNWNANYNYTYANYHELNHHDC
The note with it: protein: recombinant; tags: N-terminal GST; dsDNA, one strand shown. In outline: as §1

The target in the next assay is ELF4 (Homo sapiens, UniProt Q99607 1-663). The note with it: protein: recombinant; tags: N-terminal GST; dsDNA, one strand shown. In outline:
as §1

The next assay concerns the target T3, ELK4 (Homo sapiens, UniProt P28324-2 1-405).
T3 sequence: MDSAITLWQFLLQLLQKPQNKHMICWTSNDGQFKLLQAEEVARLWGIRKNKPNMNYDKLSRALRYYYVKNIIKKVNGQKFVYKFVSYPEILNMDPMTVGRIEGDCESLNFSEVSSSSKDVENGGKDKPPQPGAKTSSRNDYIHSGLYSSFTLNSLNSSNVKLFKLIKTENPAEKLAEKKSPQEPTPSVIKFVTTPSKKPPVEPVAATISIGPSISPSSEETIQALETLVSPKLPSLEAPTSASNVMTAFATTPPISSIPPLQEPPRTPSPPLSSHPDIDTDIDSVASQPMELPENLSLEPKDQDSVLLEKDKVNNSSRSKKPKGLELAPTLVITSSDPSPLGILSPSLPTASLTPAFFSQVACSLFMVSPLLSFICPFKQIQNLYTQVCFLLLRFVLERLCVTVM
Particulars: protein: recombinant; tags: N-terminal GST; dsDNA, one strand shown. In outline: as §1

In another assay the target is T4, ETV2 (Homo sapiens, UniProt O00321 1-342).
T4 sequence: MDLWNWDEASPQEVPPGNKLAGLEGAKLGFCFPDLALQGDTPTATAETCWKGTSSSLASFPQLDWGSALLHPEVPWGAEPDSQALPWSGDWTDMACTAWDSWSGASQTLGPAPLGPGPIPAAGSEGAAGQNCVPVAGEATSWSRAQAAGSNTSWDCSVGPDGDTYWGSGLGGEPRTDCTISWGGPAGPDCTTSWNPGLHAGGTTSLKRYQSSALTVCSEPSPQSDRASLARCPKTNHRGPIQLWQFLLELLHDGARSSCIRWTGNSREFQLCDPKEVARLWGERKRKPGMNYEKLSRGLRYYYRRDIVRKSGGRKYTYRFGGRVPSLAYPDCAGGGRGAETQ
The note with it: protein: recombinant; tags: N-terminal GST; dsDNA, one strand shown. The procedure, abridged: as §1

The target of another assay is T5, ELF3 (Homo sapiens, UniProt P78545 1-371).
T5 sequence: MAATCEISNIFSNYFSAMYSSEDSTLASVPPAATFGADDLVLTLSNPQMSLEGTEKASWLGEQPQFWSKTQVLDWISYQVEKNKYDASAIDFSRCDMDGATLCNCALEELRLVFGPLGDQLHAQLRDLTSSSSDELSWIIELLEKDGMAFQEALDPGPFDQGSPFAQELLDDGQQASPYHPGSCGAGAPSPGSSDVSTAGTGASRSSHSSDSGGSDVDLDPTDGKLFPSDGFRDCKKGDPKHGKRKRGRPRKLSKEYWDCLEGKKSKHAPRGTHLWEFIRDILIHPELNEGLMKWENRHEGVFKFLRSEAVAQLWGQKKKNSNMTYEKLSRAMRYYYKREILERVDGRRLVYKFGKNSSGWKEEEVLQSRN
Particulars: protein: recombinant; tags: N-terminal GST; dsDNA, one strand shown. The procedure, abridged: as §1

For a further assay, the target named is CRX (Homo sapiens, UniProt O43186 1-299). Particulars: protein: recombinant; tags: N-terminal GST; dsDNA, one strand shown. In outline:
as §1

The target in another assay is ETV1 (Homo sapiens, UniProt P50549 1-477). Particulars: protein: recombinant; tags: N-terminal GST; dsDNA, one strand shown. In outline:
as §1

Sequence of ETV1 (P50549 whole entry): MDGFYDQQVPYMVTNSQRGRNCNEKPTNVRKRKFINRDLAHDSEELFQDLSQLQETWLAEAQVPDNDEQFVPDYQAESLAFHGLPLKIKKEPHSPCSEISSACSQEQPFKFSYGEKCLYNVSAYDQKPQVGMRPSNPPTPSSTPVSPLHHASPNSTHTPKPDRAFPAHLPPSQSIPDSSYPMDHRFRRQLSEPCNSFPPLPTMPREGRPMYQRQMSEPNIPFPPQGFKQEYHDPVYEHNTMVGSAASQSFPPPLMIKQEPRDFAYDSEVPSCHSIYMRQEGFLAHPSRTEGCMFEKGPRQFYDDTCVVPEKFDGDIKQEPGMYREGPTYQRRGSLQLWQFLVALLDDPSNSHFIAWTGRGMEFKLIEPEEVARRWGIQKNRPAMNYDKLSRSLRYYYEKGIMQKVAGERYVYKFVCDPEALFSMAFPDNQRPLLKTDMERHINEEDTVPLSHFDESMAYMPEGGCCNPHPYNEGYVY
Sequence of CRX (O43186 whole entry): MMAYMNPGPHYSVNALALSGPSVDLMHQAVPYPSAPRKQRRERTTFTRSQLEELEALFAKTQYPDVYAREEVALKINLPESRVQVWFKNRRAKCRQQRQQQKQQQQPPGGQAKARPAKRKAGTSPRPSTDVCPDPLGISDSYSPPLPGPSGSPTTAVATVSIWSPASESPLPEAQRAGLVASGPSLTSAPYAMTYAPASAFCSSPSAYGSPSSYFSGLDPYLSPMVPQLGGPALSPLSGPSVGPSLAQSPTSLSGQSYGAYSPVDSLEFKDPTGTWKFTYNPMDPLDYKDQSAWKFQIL
Sequence of HSF1 (Q00613 whole entry): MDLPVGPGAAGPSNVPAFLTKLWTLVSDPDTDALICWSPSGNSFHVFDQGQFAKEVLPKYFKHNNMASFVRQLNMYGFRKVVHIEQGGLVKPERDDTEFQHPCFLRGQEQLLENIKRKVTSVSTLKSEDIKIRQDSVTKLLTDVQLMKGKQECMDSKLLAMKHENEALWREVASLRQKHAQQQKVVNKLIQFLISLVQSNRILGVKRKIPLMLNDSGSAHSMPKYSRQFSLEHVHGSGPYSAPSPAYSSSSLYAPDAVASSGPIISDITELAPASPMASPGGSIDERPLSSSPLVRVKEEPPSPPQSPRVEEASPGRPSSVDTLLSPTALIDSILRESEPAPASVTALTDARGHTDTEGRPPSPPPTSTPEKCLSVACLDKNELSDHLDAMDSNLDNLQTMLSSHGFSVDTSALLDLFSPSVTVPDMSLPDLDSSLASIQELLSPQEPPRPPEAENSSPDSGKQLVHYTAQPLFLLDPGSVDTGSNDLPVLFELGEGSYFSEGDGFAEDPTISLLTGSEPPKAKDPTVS
Sequence of ELF4 (Q99607 whole entry): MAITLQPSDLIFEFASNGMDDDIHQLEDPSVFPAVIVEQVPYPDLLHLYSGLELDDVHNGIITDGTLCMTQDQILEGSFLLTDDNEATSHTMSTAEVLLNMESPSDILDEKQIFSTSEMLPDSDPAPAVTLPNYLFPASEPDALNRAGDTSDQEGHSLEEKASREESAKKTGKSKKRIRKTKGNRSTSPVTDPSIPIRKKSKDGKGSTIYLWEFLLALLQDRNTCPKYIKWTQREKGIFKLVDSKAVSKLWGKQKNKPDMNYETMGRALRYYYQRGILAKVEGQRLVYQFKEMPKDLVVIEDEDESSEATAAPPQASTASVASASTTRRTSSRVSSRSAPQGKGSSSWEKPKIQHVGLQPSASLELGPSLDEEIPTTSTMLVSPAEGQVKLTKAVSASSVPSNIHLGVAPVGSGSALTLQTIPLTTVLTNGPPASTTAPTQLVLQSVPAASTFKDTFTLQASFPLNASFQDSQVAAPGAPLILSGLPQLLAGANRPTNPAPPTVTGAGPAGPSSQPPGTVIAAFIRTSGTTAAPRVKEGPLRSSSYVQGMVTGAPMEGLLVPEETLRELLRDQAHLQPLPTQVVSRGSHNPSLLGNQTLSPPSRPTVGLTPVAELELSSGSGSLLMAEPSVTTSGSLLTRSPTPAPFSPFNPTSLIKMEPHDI
Sequence of ETV5 (P41161 whole entry): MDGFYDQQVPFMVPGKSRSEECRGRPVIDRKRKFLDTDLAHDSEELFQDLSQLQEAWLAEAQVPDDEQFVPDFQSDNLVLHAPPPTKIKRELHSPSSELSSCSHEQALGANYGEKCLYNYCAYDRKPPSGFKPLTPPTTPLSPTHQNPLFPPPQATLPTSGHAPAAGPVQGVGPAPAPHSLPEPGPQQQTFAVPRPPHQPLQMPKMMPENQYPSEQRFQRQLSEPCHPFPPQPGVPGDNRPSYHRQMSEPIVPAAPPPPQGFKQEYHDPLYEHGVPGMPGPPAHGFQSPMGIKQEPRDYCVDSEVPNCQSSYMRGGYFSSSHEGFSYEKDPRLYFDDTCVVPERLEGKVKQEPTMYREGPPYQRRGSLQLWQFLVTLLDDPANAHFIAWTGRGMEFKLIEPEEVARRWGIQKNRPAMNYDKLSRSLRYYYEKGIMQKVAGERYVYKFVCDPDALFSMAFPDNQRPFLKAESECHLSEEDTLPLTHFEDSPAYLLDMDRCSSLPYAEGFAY

Consider TTCACG, for which the binding signal was 1.28 fold enrichment (6-mer frequency, TF over GST control) with FEV; 1.34 fold enrichment (6-mer frequency, TF over GST control) with ETV5; 1.51 fold enrichment (6-mer frequency, TF over GST control) with HSF1; 1.45 fold enrichment (6-mer frequency, TF over GST control) with SPIC; 1.46 fold enrichment (6-mer frequency, TF over GST control) in the assay with ELF4; 1.55 fold enrichment (6-mer frequency, TF over GST control) in the assay with ELK4. Further, the binding signal with ETV2 is 1.34 fold enrichment (6-mer frequency, TF over GST control); with ELF3 it was 1.41 fold enrichment (6-mer frequency, TF over GST control); with CRX it was 1.26 fold enrichment (6-mer frequency, TF over GST control); with ETV1, 1.32 fold enrichment (6-mer frequency, TF over GST control).
Turning to TACTCT, the binding signal with FEV was 1.33 fold enrichment (6-mer frequency, TF over GST control); in the assay with ETV5 it was 1.45 fold enrichment (6-mer frequency, TF over GST control); with HSF1 it was 1.37 fold enrichment (6-mer frequency, TF over GST control); with SPIC, 1.28 fold enrichment (6-mer frequency, TF over GST control); with ELF4, 1.42 fold enrichment (6-mer frequency, TF over GST control); in the assay with ELK4, 1.44 fold enrichment (6-mer frequency, TF over GST control). Also, the binding signal in the assay with ETV2 is 1.43 fold enrichment (6-mer frequency, TF over GST control); with ELF3, 1.49 fold enrichment (6-mer frequency, TF over GST control); with CRX, 1.6 fold enrichment (6-mer frequency, TF over GST control); with ETV1, 1.47 fold enrichment (6-mer frequency, TF over GST control).
On to AAGTAA, for which the binding signal in the assay with FEV is 1.24 fold enrichment (6-mer frequency, TF over GST control); with ETV5, 1.32 fold enrichment (6-mer frequency, TF over GST control); with HSF1, 1.24 fold enrichment (6-mer frequency, TF over GST control); with SPIC, 1.35 fold enrichment (6-mer frequency, TF over GST control); in the assay with ELF4, 1.27 fold enrichment (6-mer frequency, TF over GST control); with ELK4, 1.19 fold enrichment (6-mer frequency, TF over GST control). The binding signal with ETV2 was 1.38 fold enrichment (6-mer frequency, TF over GST control); with ELF3, 1.42 fold enrichment (6-mer frequency, TF over GST control); with CRX, 1.39 fold enrichment (6-mer frequency, TF over GST control); with ETV1, 1.31 fold enrichment (6-mer frequency, TF over GST control).
With CTTATT, the binding signal in the assay with FEV was 1.46 fold enrichment (6-mer frequency, TF over GST control); in the assay with ETV5 it was 1.42 fold enrichment (6-mer frequency, TF over GST control); in the assay with HSF1, 1.87 fold enrichment (6-mer frequency, TF over GST control); with SPIC, 1.62 fold enrichment (6-mer frequency, TF over GST control); with ELF4, 1.43 fold enrichment (6-mer frequency, TF over GST control); with ELK4 it was 1.49 fold enrichment (6-mer frequency, TF over GST control). For the same sequence, the binding signal with ETV2 is 1.5 fold enrichment (6-mer frequency, TF over GST control); with ELF3, 1.51 fold enrichment (6-mer frequency, TF over GST control); in the assay with CRX, 2.55 fold enrichment (6-mer frequency, TF over GST control); with ETV1 it was 1.52 fold enrichment (6-mer frequency, TF over GST control).
Consider GCTGAT, for which the binding signal is 1.07 fold enrichment (6-mer frequency, TF over GST control) in the assay with FEV; 1.11 fold enrichment (6-mer frequency, TF over GST control) with ETV5; 1.16 fold enrichment (6-mer frequency, TF over GST control) in the assay with HSF1; 1.19 fold enrichment (6-mer frequency, TF over GST control) with SPIC; 1.19 fold enrichment (6-mer frequency, TF over GST control) with ELF4; 1.25 fold enrichment (6-mer frequency, TF over GST control) with ELK4. In addition, the binding signal is 1.08 fold enrichment (6-mer frequency, TF over GST control) with ETV2; 1.16 fold enrichment (6-mer frequency, TF over GST control) in the assay with ELF3; 1.39 fold enrichment (6-mer frequency, TF over GST control) with CRX; 1.2 fold enrichment (6-mer frequency, TF over GST control) in the assay with ETV1.
Take TCTCCA: the binding signal is 1.44 fold enrichment (6-mer frequency, TF over GST control) with FEV; 1.39 fold enrichment (6-mer frequency, TF over GST control) with ETV5; 1.91 fold enrichment (6-mer frequency, TF over GST control) with HSF1; 1.36 fold enrichment (6-mer frequency, TF over GST control) with SPIC; 1.42 fold enrichment (6-mer frequency, TF over GST control) with ELF4; 1.69 fold enrichment (6-mer frequency, TF over GST control) with ELK4. The binding signal in the assay with ETV2 is 1.55 fold enrichment (6-mer frequency, TF over GST control); with ELF3, 1.29 fold enrichment (6-mer frequency, TF over GST control); in the assay with CRX it was 1.52 fold enrichment (6-mer frequency, TF over GST control); in the assay with ETV1, 1.38 fold enrichment (6-mer frequency, TF over GST control).
On to CGAACC, for which the binding signal in the assay with FEV is 1.24 fold enrichment (6-mer frequency, TF over GST control); with ETV5, 1.21 fold enrichment (6-mer frequency, TF over GST control); with HSF1 it was 1.47 fold enrichment (6-mer frequency, TF over GST control); with SPIC, 1.23 fold enrichment (6-mer frequency, TF over GST control); with ELF4, 1.26 fold enrichment (6-mer frequency, TF over GST control); in the assay with ELK4, 1.26 fold enrichment (6-mer frequency, TF over GST control). The binding signal was 1.2 fold enrichment (6-mer frequency, TF over GST control) in the assay with ETV2; 1.24 fold enrichment (6-mer frequency, TF over GST control) with ELF3; 1.02 fold enrichment (6-mer frequency, TF over GST control) in the assay with CRX; 1.13 fold enrichment (6-mer frequency, TF over GST control) in the assay with ETV1.
For the sequence TACCTA, the binding signal was 1.2 fold enrichment (6-mer frequency, TF over GST control) in the assay with FEV; 1.31 fold enrichment (6-mer frequency, TF over GST control) with ETV5; 1.28 fold enrichment (6-mer frequency, TF over GST control) in the assay with HSF1; 1.19 fold enrichment (6-mer frequency, TF over GST control) with SPIC; 1.3 fold enrichment (6-mer frequency, TF over GST control) with ELF4; 1.35 fold enrichment (6-mer frequency, TF over GST control) in the assay with ELK4. Moreover, the binding signal with ETV2 is 1.21 fold enrichment (6-mer frequency, TF over GST control); with ELF3, 1.3 fold enrichment (6-mer frequency, TF over GST control); in the assay with CRX, 1.55 fold enrichment (6-mer frequency, TF over GST control); in the assay with ETV1, 1.34 fold enrichment (6-mer frequency, TF over GST control).
